Data from PubChem BioAssay AID1347423 (Functional Genomics Laboratory (NCATS/FGL), 2020).
In all, about 52,000 sequences went through this assay and about 210 (0.4%) were called active.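 Rule for the calls: active = gene whose silencing raises cell survival under the drug, median off-target-corrected z-score across its silencing RNAs 2 or more; inactive = the rest.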 The sample as a whole holds a higher share of actives than the screen did.

assay: Resistance to Poly (ADP-Ribose) Polymerase inhibitor: Gene Identification via Genome-wide siRNA Screen; conditions: mouse BRCA2 R2336H ES cells, olaparib, CellTiter-Glo viability; active compounds read high
In short: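 Mouse BRCA2 R2336H ES cells were reverse-transfected with siRNA (20 nM final), treated at 48 h with 500 nM olaparib, and read by CellTiter-Glo after 72 h. Scores: MAD-based z per siRNA, median per gene, seed off-target correction.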

| Sequence | z-score |
| --- | --- |
| GGAAUUUUAGCGGAUGAUATT against Smarca3 | 1.54 (active) |
| GCUUUAGAUACGUGAUUAGTT against 5830417C01Rik | -1.26 (inactive) |
| GGCCUCCCUACUUGAAGACTT against Crip3 | 1.71 (active) |
| GGACUGUCAGUACUGUCAATT against E030025L21Rik | -0.201 (inactive) |
| GCCCAUGAAUUUUUACUUATT against C330019G07Rik | 0.714 (inactive) |
| GCUUAAGGACGCAUUGAAATT against Pthlh | -0.0187 (inactive) |
| GCAUUCGGCUGAGAAGAUGTT against Foxb2 | -1.8 (inactive) |
| GCAUUAUGACUCUAAUAGCTT against Olfr60 | 0.536 (inactive) |
| GGAGCCAUGACUUUUCACUTT against Sec22l1 | 0.164 (inactive) |
| CCGGGUGCUGUUCUAUAAGTT against Pecam1 | 0.0651 (inactive) |
| GGUUGCACUUUUUCAUAGUTT against Bcl2l2 | 2.83 (active) |
| GGAAGACCUGAUUGGAAAATT against Trpm1 | 0.553 (inactive) |
| UCAAACUAGGUGCUGUUGUTT against Olfr584 | -1.11 (active) |
| CCACUUUUUUAGAUCCCUGTT against AA960436 | -0.149 (inactive) |
| GCCGUUUUAUUCACGUGAATT against 1810033M07Rik | -0.105 (inactive) |
| GGUGUUCCUGUCUUUCAUGTT against Chordc1 | -1.35 (inactive) |
| GCGAUUAAUGGCAUAGUUUTT against Sara1 | -1.04 (inactive) |
| GCUACGCUAUCCAAAUUCUTT against AF529169 | -0.118 (inactive) |
| GGAGCUUCUAGAGAAGAUCTT against Leng5 | -2.29 (inactive) |
| GGCUAAUGUGCUCUCUCAUTT against Olfr644 | 1.28 (inactive) |
| CGGACUAAGUUUCAAAUCGTT against Pcdha2 | -0.594 (inactive) |
| GGAUCUGAAGGAAUACUUUTT against 2400010G15Rik | 2.14 (active) |
| GCCCUAGAACUUUUGAAUUTT against Dhx15 | -1.01 (inactive) |
| GCAAGAUUCAGAGUGCAGCTT against 4932441K18 | -0.922 (inactive) |
| GGAGAUGGUUGGAUCAUUCTT against D10Ertd610e | 0.642 (inactive) |
| GCAAUGCGACGUGCUCUAUTT against LOC330863 | -0.895 (inactive) |
| CCACUUUUAAAGGAAUGUGTT against Ncoa1 | -0.0128 (inactive) |
| GGCUUUGUGCUAAAAAAAATT against Pgm2l1 | 0.12 (inactive) |
| GCCUCAUUGAAAGGAUCCATT against GnT-IX | -0.888 (inactive) |
